Rows were chosen to be rich in hits. Some 18% of all compounds tested hit in one or more screens of this group.
TDP1 inh: blocks human tyrosyl-DNA phosphodiesterase 1 | Q9NUW8 | 350,000 compounds, 0.28% hits | recombinant TDP1, AlphaScreen DNA substrate cleavage | Potency, µM (top dose mostly 130 µM), inactives show top-dose activity change, negative = inhibition, actives largely listed as inhibitors; note: potency is the fitted concentration of half-maximal effect; nearly all actives have a fitted effect of over 40% in size
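Signal: AlphaScreen proximity between streptavidin donor and anti-FITC acceptor beads on intact substrate. Reaction: Tdp1 1 nM, substrate 15 nM final, 5 min RT after 15 min compound preincubation.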
IL1B secr inh: inhibitors of inflammasome signaling (IL-1 beta secretion); THP-1 LPS/ATP IL-1B secretion, AlphaLISA, 16 h; active compounds read low; activity change, % at 57.5 µM; 360,000 compounds, 4.7% hits; AID 743279; in the data active = activity change below about -50%; inconclusive = mostly about -30% to -49%
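THP-1 cells pretreated 1 hr with compounds (up to 57.5 uM final), then stimulated with LPS (250 ng/mL final) plus ATP (1.25 mM final); secreted IL-1B measured by AlphaLISA after 16 hr, decreased signal indicating inhibition.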
DT40 TDP1 no CPT: qHTS for Inhibitors of human tyrosyl-DNA phosphodiesterase 1 (TDP1): qHTS in cells in absence of CPT | DT40 Tdp1-/- hTDP1 cells, no CPT, ATP luminescence, 48 h | Potency, µM (series often up to 46.2 µM), without a hit: at the highest dose activity change, negative = growth inhibition, hits mostly inhibitors | 420,000 compounds, 15% hits; note: potency is the fitted concentration of half-maximal effect; nearly all actives have a fitted effect of over 55% in size
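Camptothecin absent (DMSO only). Human TDP1-complemented DT40 knockout cells, 400 cells/well, 37 °C for minimum 48 hr; ATP measured via CellTiter-Glo, 30 min dark incubation, luminescence.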
DT40 TDP1 CPT: DT40-hTDP1 cell growth loss with CPT | chicken DT40 Tdp1-/-;hTDP1 cells + 20 nM CPT, ATP luminescence, 48 h | Potency, µM (doses to about 46.2 µM), for the others: at the top dose activity change, negative = growth inhibition, usual class: inhibitors | 420,000 compounds, 12% hits; note: potency is the fitted concentration of half-maximal effect; nearly all actives have a fitted effect of over 55% in size
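Chicken DT40 Tdp1-/- cells complemented with human TDP1, 400 cells/well, exposed to compounds plus 20 nM camptothecin for at least 48 h at 37 C; viability read as ATP content by CellTiter-Glo luminescence.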
Six1-Eya2 inh: inhibitors of human Six1/Eya2 interaction; Q15475+O00167; AlphaScreen GST-Six1/His-Eya2 binding, biochemical; active compounds read low; activity change, % (test concentration not listed); 360,000 compounds, 0.56% hits; AID 651725; in the data active = activity change below about -65%; inconclusive = mostly about -30% to -63%
Target sequence (O00167 whole entry, looked up): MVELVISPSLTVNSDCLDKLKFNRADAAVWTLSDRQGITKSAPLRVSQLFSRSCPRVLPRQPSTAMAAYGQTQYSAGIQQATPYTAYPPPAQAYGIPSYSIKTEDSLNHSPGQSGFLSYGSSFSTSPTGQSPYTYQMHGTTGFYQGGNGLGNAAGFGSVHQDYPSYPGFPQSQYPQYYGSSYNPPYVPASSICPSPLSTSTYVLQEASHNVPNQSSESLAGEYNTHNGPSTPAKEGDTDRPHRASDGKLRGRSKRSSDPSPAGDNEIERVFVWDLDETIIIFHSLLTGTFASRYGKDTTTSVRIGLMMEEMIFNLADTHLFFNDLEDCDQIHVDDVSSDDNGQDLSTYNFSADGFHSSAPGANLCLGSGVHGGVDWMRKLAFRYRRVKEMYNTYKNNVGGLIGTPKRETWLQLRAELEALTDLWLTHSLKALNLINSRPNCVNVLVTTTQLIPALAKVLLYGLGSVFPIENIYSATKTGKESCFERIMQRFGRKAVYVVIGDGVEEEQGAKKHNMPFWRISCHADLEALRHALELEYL
Target sequence (Q15475 whole entry, looked up): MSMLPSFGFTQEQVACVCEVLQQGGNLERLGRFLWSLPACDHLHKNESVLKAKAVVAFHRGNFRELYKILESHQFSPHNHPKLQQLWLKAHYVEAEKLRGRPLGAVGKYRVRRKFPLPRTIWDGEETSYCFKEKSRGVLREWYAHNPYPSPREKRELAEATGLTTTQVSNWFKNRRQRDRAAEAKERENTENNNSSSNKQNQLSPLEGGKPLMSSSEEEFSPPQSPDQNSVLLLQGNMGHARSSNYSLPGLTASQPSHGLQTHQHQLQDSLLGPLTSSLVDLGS
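AlphaScreen luminescence read after one hour at 37 °C in darkness. Pin-transferred compounds met GST-Six1 and His-Eya2 protein (5X stock 250 nM/500 nM) plus glutathione donor and Ni-chelate acceptor beads (5X, 50 ug/mL).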
CtBP-E1A inh: CtBP/E1A binding inhibition | AlphaScreen GST-E1A/His-CtBP binding, 1536-well; active compounds read low | activity change, % (concentration not given with the values) | 340,000 compounds, 0.49% hits | AID 651724; in the data active = activity change below about -65%; inconclusive = mostly about -30% to -63%
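AlphaScreen with 125 nM GST-E1A and 125 nM His-CtBP (5X stocks) in Tris pH 8.0, 300 mM NaCl, BSA, Tween 20, TCEP. Compounds preincubated 2 h at 37 deg C, then glutathione donor/nickel acceptor beads added for 1 h at 37 deg C in dark.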
Numbers without * were called inactive; u = inconclusive; x = no result shown; [ ] = remark or other dose. Unless noted, calls come from the whole dose curve; as a rule, active = well fitted curve in the direction sought with a large enough effect; inconclusive = small, poorly fitted or top-dose-only effect, or another doubt; inactive = no such curve, though single readings can be large; an effect the other way counts as inactive or inconclusive. % is set by controls: 0 for no effect and ±100 for the full control effect.

SMILES	TDP1 inh	IL1B secr inh	DT40 TDP1 no CPT	DT40 TDP1 CPT	Six1-Eya2 inh	CtBP-E1A inh
O=C(/C=C1\NC2(CCCC2)Cc2ccccc21)C(=O)N/N=C/c1ccccc1O	5%	54	2.1µM*	3.7µM*	-20	0
COc1cc(/C=N/NC(=O)C(=O)/C=C2\NC3(CCCC3)Cc3ccccc32)ccc1O	11%	-12	u	u	u	-28
COc1ccc(CCNC(=O)c2c(Cl)ccc(Cl)c2OC)cc1OC	x	32	-19%	-18%	0	1
CCc1ccc(OCCCC(=O)Nc2nnc(C3CCCO3)s2)cc1 (stereo not given)	-1%	15	-16%	4%	-12	-21
O=C(N/N=C/c1ccc(O)cc1)c1csc2ccccc12	0%	-5	0.26µM*	u	-13	-20
Cc1cccc(C2=Nc3ccccc3N=C(c3cc(Cl)ccc3O)C2)c1	0%[12.3 µM]	x	u	u	x	x
c1ccc(CNc2nc(N3CCN(Cc4ccccc4)CC3)nc3ccccc23)cc1	x	x	16µM*	u	-11	-16
O=c1c2ccccc2nc(COc2ccccc2)n1/N=C/c1c[nH]c2ccccc12	2%	8	16µM*	u	2	2
COc1ccc2c(COC(=O)c3ccc(C)c(S(=O)(=O)N4CCOCC4)c3)cc(=O)oc2c1	x	-15	16µM*	u	-7	8
COc1cc(NC(=O)CN2CCN(CC(=O)Nc3ccccc3OC)CC2)cc(OC)c1	x	-10	u	16µM*	3	0
C=CCOc1ccc2c(c1)C(=NO)c1cc(OCC=C)ccc1-2	2%	u	23µM*	u	-14	-11
COCCCn1c(=O)/c(=C\c2ccc(OC(F)F)c(OC)c2)s/c1=C(/C#N)C(=O)NCCOC	0%	31	-12%	-26%	4	3
COc1cccc(CN(C)C(=O)CN2C(=O)NC(c3ccccc3)(c3ccccc3)C2=O)c1OC	2%	0	u	u	-7	0
CCOc1ccccc1Nc1ccc2cc(S(=O)(=O)N3CCCCC3)ccc2n1	0%	x	18µM*	u	x	x
Cc1cccc(NC(=O)C(C)n2cc([N+](=O)[O-])cn2)n1 (stereo not given)	2%	28	-1%	20%	5	8
Cn1cnnc1SCc1cccc(Br)c1	0%	-1	2%	-2%	0	-7
CC(C)CCOc1cccc(OCC(=O)Nc2ccncc2)c1	1%	-23	13µM*	u	-4	2
CCC1OC23CCCCC2C(C#N)(C(=N)O3)C1(C#N)C#N (stereo not given)	2%	-5	13µM*	u	4	-3
C=C(C)COc1ccc(-c2[nH]ncc2Oc2ccccc2OC)c(O)c1	4%	-62*	u	u	-5	5
CN(CCOc1ccccc1)C(=O)c1ccc(N2CCCC2)c([N+](=O)[O-])c1	14%	0	u	-17%	-23	-2
COc1cccc(N2C(=O)c3ccccc3C2=O)c1	-12%	x	x	x	x	x
CC1C(=O)N(Cc2cn(CC3CCCCC3)nn2)CCS(=O)(=O)N1Cc1ccc(-c2ccccc2)cc1 (stereo not given)	x	-18	15µM*	23µM*	-5	-4
COC(=O)CC1C2(C)CC34OC5(C)O[C@@]6(C7/C(=C(/OC)C(C)C)C(=O)OC(c8ccoc8)[C@@]7(C)C(OC(=O)C(C)C)C(OC)[C@]6(O5)[C@@]13C)C(OC)[C@]4(OC)C2OC(C)=O (stereo not given in full)	-8%[56.1 µM]	x	13µM*	8.2µM*	x	x
O=C(Nc1cccnc1)c1cccc(S(=O)(=O)Nc2cccc(Cl)c2)c1	0%	-23	u	u	18	-2
O=C(CCn1cccc1)Nc1ccc(OC(F)(F)F)cc1	3%	-27	-3%	-16%	-8	-9
SMILES	TDP1 inh	IL1B secr inh	DT40 TDP1 no CPT	DT40 TDP1 CPT	Six1-Eya2 inh	CtBP-E1A inh
COCCCn1cnc2oc3nc4ccccc4nc3c2c1=O	-1%	-4	0%	2%	-3	-2
Cc1cccc(NC(=S)N(Cc2cccs2)Cc2cc3cc(C)ccc3[nH]c2=O)c1	3%	11	21µM*	18µM*	0	0
CCOc1ccccc1OCC(=O)NCc1ccco1	-11%	-1	13µM*	29µM*	-14	1
O=C(COc1cccc(F)c1)NNC(=O)Cc1ccc(S(=O)(=O)N2CCOCC2)s1	-13%	6	24%	-5%	4	0
CC(=O)NCCC(=O)Nc1cccc(S(=O)(=O)N(C)c2ccccc2)c1	8%	24	3%	-7%	-4	3
CN(C)S(=O)(=O)c1ccc(F)c(C(=O)Nc2ccccc2C(=O)NC2CC2)c1	1%[56.1 µM]	7	u	6%	4	-3
COc1cc(C2c3cc4c(cc3C(OC3OC5COC(C)O[C@@H]5C(O)C3O)C3COC(=O)C23)OCO4)cc(OC)c1O (stereo not given in full)	8%[56.1 µM]	x	0.15µM*	0.18µM*	x	x
CCC(CC)C(=O)c1c[nH]c(C(=O)NC2CCCCCC2)c1	4%	-66*	2%	-8%	3	5
CC(C)c1ccc(NC(=O)C2CCN(c3ncnc4c3nc3n4CCCCC3)CC2)cc1	1%	60	u	u	2	6
CC(C)OC(=O)c1ccc(NC(=O)c2cccc(-n3cnnn3)c2)cc1	-2%[56.1 µM]	36	u	u	2	x
O=C(CCCCCn1c(=S)[nH]c2cc3c(cc2c1=O)OCO3)N1CCN(Cc2ccccc2)CC1	-1%	30	-29%	9.2µM*	-2	-14
CN(Cc1c(C(=O)N(C)Cc2ccccc2)nc2ccccn12)CC1Cc2ccccc2O1 (stereo not given)	8%	1	15µM*	18µM*	0	4
CCOC(=O)c1c(NC(=O)c2ccco2)sc2c1CCCCC2	x	4	29µM*	29µM*	5	21
COC(=O)c1cccc(NC(=S)NCc2ccc(F)cc2)c1	-3%	-5	u	-5%	7	4
CCCCN(c1nc2ccccc2nc1Cl)S(=O)(=O)c1ccc(C)cc1	x	8	9.2µM*	21µM*	2	11
COc1ccc(N(Cc2cc3ccccc3[nH]c2=O)S(=O)(=O)c2ccc(C)cc2)cc1	x	-14	u	u	4	-9
COC(=O)C1CC(O)CN1C(=O)Nc1ccccc1 (stereo not given)	7%	3	24%	2%	17	14
